Results on 13 molecules are retold here after PMC12864922, “TDP-43 directly inhibits mRNA accumulation in neurites through modulation of mRNA stability”.

Whole data set: some 9,900 sequences, median “r (bound/input frequency ratio)” near 0.7, cut for the highest 2% near 6.5. The full list was thinned out, with the highest values kept by preference.

The labels stand for the following.
B1: ENSMUSG00000031028.589|Tub (ssRNA)
RNA: GGGAGUUCUACAGUCCGACGAUCGCUUCGAUAUCCGCAUGCUAUUUCUUUCAGUUUAUGGCCACCUGCCCAAAUUGACUUCCAGCUUACAAUCUUCUGUCAUUUCAAGAUCGUAAGAAGUACUGGGAUGGGUUUGAGUUUUCAGCACAGAGGCGAGUUGAUCUAGGAGCAUACAACUGUACUGAGCAGCUAGAGCAUUUGAGCAACCCAUGUAAUCUUUGUGUUUCCCUCCCUGUAAGAAGGCCUGUCAGAGCUUGCUGUAGGAGUUAGGGUAAAUGAAAGUUAGUCCUGGCUCUCAUCACCACUCUUGCGGUCGCACUAGUGUGGAAUUCUCGGGUGUCAAGG
B2: ENSMUSG00000004113.44|Cacna1b (ssRNA)
RNA: GGGAGUUCUACAGUCCGACGAUCGCUUCGAUAUCCGCAUGCUAUCCGCCGUGUACCCAAUGGCUAUCACUGCACUUUGGGACUCAGCACUGGCGUCCGGGCGCGGCACAGCUACCACCACCCCGAUCAGGACCACUGGUGCUAGCUGCACCACGACCACCCAUGUACCAGCUCCAUGGGUGAGGGUUCCAGUUGAUGAGUUUUAUCAUCCGCUCUGGGCUGUGGGGUCACAGCCCUGGGAGGAGGGCCCUCACAUCUCGGCCUCUGUGGUGGAGGCUCCUGCUUCCCUCCCUCCCUCCCUUUUCUCUUGCGGUCGCACUAGUGUGGAAUUCUCGGGUGUCAAGG
B3: ENSMUSG00000031028.188|Tub (ssRNA)
RNA: GGGAGUUCUACAGUCCGACGAUCGCUUCGAUAUCCGCAUGCUAUUAAUGGCAGAGUUGAGAACCUCAAAUUCUUUUGUUCCUACUGUUGCCCAGAAACUAGACUCUCUGACCUGCUAGGGUCUAUUCUGCAUGUCCUUUCUCUUCCCAGUUCCAGAGAUGAAACCCCUCCGAGUUAAUGUAUAAGGUUGGAAACCUUUCAGUAGGGAAUCAGGCAGUUCCCUGUUGAAAGUUGUCUGAGUUUUUGCACACCAUUCUGAUCUGAUGUGGCCUGUGCCUGGCUCCUCUAUGAGGACUUCGAGCUGCUCUUGCGGUCGCACUAGUGUGGAAUUCUCGGGUGUCAAGG
B4: ENSMUSG00000029028.242|Lrrc47 (ssRNA)
RNA: GGGAGUUCUACAGUCCGACGAUCGCUUCGAUAUCCGCAUGCUAGUCAGAACUAGUGAAGCUCCAGGCUCCUCGUGGCAGACCCUGGACAACGCUGGUAGCUGUUCUCCAUGAGACACGGCUGCUCACAGGUCCCUUUGAGUGGCUGUGGCAAGUACUCACCUACUAAGUGUUUAGGGUGGAGCUAUCCUGUGCUCACCCUGUCUCCCCCCAGUUCCUGCUGUUCCCUCCAGCCCAGCCCAGCCCAGGUGUGAGAUUCAUUGAGAUUUUUGAAACUGUUUUUACAGAUUCAAGCAGAACGCCUCCUCUUGCGGUCGCACUAGUGUGGAAUUCUCGGGUGUCAAGG
B5: ENSMUSG00000058297.76|Spock2 (ssRNA)
RNA: GGGAGUUCUACAGUCCGACGAUCGCUUCGAUAUCCGCAUGCUACUGAUCCUGCCCCUCAGCCCAACACCUGGAAUCCCUGCCCUGCCUAAUCAGCCCUACCCCAUCCUGCCUUUCUUCCUUCCUCUUCUGAGGCCAGGGAGAGGGAGGGAGGGCAGGCAGCUGAAAGCUGAGCGUCCUCCCCAAAUUGGGCUGAUUUGAUAUGAAAGCCCCACCACGGUCUUGUGGUGAUGAGGCAGGACCUGUACACACAGCAAGGCUUACUAUCCGUCUCCUGACAUCCGAAGAGCUCGUCGCAGGUGUGUCUCUUGCGGUCGCACUAGUGUGGAAUUCUCGGGUGUCAAGG
B6: ENSMUSG00000061578.198|Ksr2 (ssRNA)
RNA: GGGAGUUCUACAGUCCGACGAUCGCUUCGAUAUCCGCAUGCUAGGCACAGAGUGAAUGGGAAGGAGAGCCCUGAGGUCACUGGUCCACAUGCCCAAAGCCAUGCCCCCCAGUGAUCAGACCUGACACAAGAGGCAAAGCUGUCCCUAAGCAGAGAAUUAGCAGGGUUAGCCAGACAGCAAAAUCCAUGUAAACAUACAAAACCACCCCCCCUUUUUGAGUGGCCCUAUUGGAUGUACACACUAGGACCAAGCACGGGUCCAAAGCAGGAAGACUGAUUGACAGUAGUCACACUUCUAGAGAGACUCUUGCGGUCGCACUAGUGUGGAAUUCUCGGGUGUCAAGG
B7: ENSMUSG00000022095.7|Fam160b2|99:103 (ssRNA)
RNA: GGGAGUUCUACAGUCCGACGAUCGCUUCGAUAUCCGCAUGCUAGUCAAGUUUCCCCCACACGGUCCUUACCUGAACUUCUCUCCACCUCCAGAAGGGCAAGUCUGAGCCAGGAGCAUGACGGGUGGGGGAAGAUUCCUGCCACACAACUUCUGCCCACGGGCAGUCUCCUGCCUGGCCAUGCUGCCACUCUGUCCUCCAUGCCGGGGACUUCAGCUGCAGGACACCUCACCUGUUGACCCCACGAGCUGAGGUUUCAAGGAGGUGCUGGCUCCUAAGGCAGUGGUAUUCUUGGAGCCUUUUAGCUCUUGCGGUCGCACUAGUGUGGAAUUCUCGGGUGUCAAGG
B8: ENSMUSG00000004113.286|Cacna1b (ssRNA)
RNA: GGGAGUUCUACAGUCCGACGAUCGCUUCGAUAUCCGCAUGCUACUUUGCAAAGGGAAAACCCAUGCUCAGGAAGGUGUUCAGUGUGCACAGAUAGCUGGGAGGCCACGAGAGAAAGGUUGCACACAGACAGGCAGGCACUCCUUGGUGUGGUCUCUCUGUUUUGAAACUUCUGAUGACUUCUUGGUGGCUUGUUGUCUUCUACCCCAUGUUUCUCACAGGAUCUGUGUGUGUGUGUGUGUGUGUGUGUGUGUGUGUGUGUGUGUGUGUUAGCAUGUGUGUAUUAGCGUGUGUGAGUGUGUGAGCUCUUGCGGUCGCACUAGUGUGGAAUUCUCGGGUGUCAAGG
B9: ENSMUSG00000004113.288|Cacna1b (ssRNA)
RNA: GGGAGUUCUACAGUCCGACGAUCGCUUCGAUAUCCGCAUGCUAAAAACCCAUGCUCAGGAAGGUGUUCAGUGUGCACAGAUAGCUGGGAGGCCACGAGAGAAAGGUUGCACACAGACAGGCAGGCACUCCUUGGUGUGGUCUCUCUGUUUUGAAACUUCUGAUGACUUCUUGGUGGCUUGUUGUCUUCUACCCCAUGUUUCUCACAGGAUCUGUGUGUGUGUGUGUGUGUGUGUGUGUGUGUGUGUGUGUGUGUGUUAGCAUGUGUGUAUUAGCGUGUGUGAGUGUGUGAGCAUGCACGAGUCCUCUUGCGGUCGCACUAGUGUGGAAUUCUCGGGUGUCAAGG
B10: ENSMUSG00000004113.289|Cacna1b (ssRNA)
RNA: GGGAGUUCUACAGUCCGACGAUCGCUUCGAUAUCCGCAUGCUACAUGCUCAGGAAGGUGUUCAGUGUGCACAGAUAGCUGGGAGGCCACGAGAGAAAGGUUGCACACAGACAGGCAGGCACUCCUUGGUGUGGUCUCUCUGUUUUGAAACUUCUGAUGACUUCUUGGUGGCUUGUUGUCUUCUACCCCAUGUUUCUCACAGGAUCUGUGUGUGUGUGUGUGUGUGUGUGUGUGUGUGUGUGUGUGUGUGUUAGCAUGUGUGUAUUAGCGUGUGUGAGUGUGUGAGCAUGCACGAGUCAUAGGACUCUUGCGGUCGCACUAGUGUGGAAUUCUCGGGUGUCAAGG
B11: ENSMUSG00000004113.285|Cacna1b (ssRNA)
RNA: GGGAGUUCUACAGUCCGACGAUCGCUUCGAUAUCCGCAUGCUAUGGCUGCUUUGCAAAGGGAAAACCCAUGCUCAGGAAGGUGUUCAGUGUGCACAGAUAGCUGGGAGGCCACGAGAGAAAGGUUGCACACAGACAGGCAGGCACUCCUUGGUGUGGUCUCUCUGUUUUGAAACUUCUGAUGACUUCUUGGUGGCUUGUUGUCUUCUACCCCAUGUUUCUCACAGGAUCUGUGUGUGUGUGUGUGUGUGUGUGUGUGUGUGUGUGUGUGUGUGUUAGCAUGUGUGUAUUAGCGUGUGUGAGUGCUCUUGCGGUCGCACUAGUGUGGAAUUCUCGGGUGUCAAGG
B12: ENSMUSG00000004113.287|Cacna1b (ssRNA)
RNA: GGGAGUUCUACAGUCCGACGAUCGCUUCGAUAUCCGCAUGCUAAAAGGGAAAACCCAUGCUCAGGAAGGUGUUCAGUGUGCACAGAUAGCUGGGAGGCCACGAGAGAAAGGUUGCACACAGACAGGCAGGCACUCCUUGGUGUGGUCUCUCUGUUUUGAAACUUCUGAUGACUUCUUGGUGGCUUGUUGUCUUCUACCCCAUGUUUCUCACAGGAUCUGUGUGUGUGUGUGUGUGUGUGUGUGUGUGUGUGUGUGUGUGUGUUAGCAUGUGUGUAUUAGCGUGUGUGAGUGUGUGAGCAUGCACUCUUGCGGUCGCACUAGUGUGGAAUUCUCGGGUGUCAAGG
B13: ENSMUSG00000004113.284|Cacna1b (ssRNA)
RNA: GGGAGUUCUACAGUCCGACGAUCGCUUCGAUAUCCGCAUGCUAACCUCAUGGCUGCUUUGCAAAGGGAAAACCCAUGCUCAGGAAGGUGUUCAGUGUGCACAGAUAGCUGGGAGGCCACGAGAGAAAGGUUGCACACAGACAGGCAGGCACUCCUUGGUGUGGUCUCUCUGUUUUGAAACUUCUGAUGACUUCUUGGUGGCUUGUUGUCUUCUACCCCAUGUUUCUCACAGGAUCUGUGUGUGUGUGUGUGUGUGUGUGUGUGUGUGUGUGUGUGUGUGUUAGCAUGUGUGUAUUAGCGUGUGCUCUUGCGGUCGCACUAGUGUGGAAUUCUCGGGUGUCAAGG

In the test the target is TDP-43 (Homo sapiens, UniProt Q13148 1-414). As to the kind of experiment: RNA Bind-n-Seq with designed 260-mer pool; 25 mM Tris-HCl, 150 mM KCl, 3 mM MgCl2, BSA (printed 500 mg/mL), 20 units/mL SUPERase IN; pH not stated; 500 nM RNA pool, 1 h, 4 C; TDP-43 5, 50, 500 nM; high values mean tight binding. The following applies: protein: recombinant; tags: SBP (GST cleaved off with PreScission; pGEX-GST-SBP). In short, it runs like this: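 Binding (R) is the ratio of each oligo's mapped-read-normalized abundance in the bound fraction to its abundance in the input. To obtain it, SBP-tagged recombinant TDP-43 (5, 50 or 500 nM) on streptavidin beads was incubated with 500 nM of an in vitro-transcribed 260-nt 3′ UTR oligo pool for 1 h at 4 °C in 25 mM Tris-HCl, 150 mM KCl, 3 mM MgCl2, BSA and SUPERase IN. The RNA retained after washing was released with biotin, then reverse transcribed, amplified by PCR and sequenced.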
TDP-43, sequence (Q13148 whole entry): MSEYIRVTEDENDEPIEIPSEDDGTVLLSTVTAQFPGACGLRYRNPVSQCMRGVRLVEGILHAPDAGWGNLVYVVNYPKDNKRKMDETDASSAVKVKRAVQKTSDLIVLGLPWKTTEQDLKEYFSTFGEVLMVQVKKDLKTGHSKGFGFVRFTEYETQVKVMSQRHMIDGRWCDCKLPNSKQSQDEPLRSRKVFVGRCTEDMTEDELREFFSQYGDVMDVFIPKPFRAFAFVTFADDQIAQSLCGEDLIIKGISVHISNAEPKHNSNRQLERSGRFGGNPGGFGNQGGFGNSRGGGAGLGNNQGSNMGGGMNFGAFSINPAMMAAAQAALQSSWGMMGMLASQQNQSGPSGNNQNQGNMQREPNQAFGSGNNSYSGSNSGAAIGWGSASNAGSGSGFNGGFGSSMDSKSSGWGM
As to B1, the binding signal was 0.299 R (bound/input frequency ratio). Take B2: the binding signal was 0.443 R (bound/input frequency ratio).

As for B3, the binding signal was 1.12 R (bound/input frequency ratio).

With B4, the binding signal is 0.479 R (bound/input frequency ratio). The result for B5 reads 0.827 R (bound/input frequency ratio); that for B6, 1.41 R (bound/input frequency ratio). Under B7 stands 0.238 R (bound/input frequency ratio). The result for B8 reads 6.11 R (bound/input frequency ratio); that for B9, 7.06 R (bound/input frequency ratio). With B10, the binding signal is 5.06 R (bound/input frequency ratio). Consider B11, for which the binding signal was 7.91 R (bound/input frequency ratio). Turning to B12, the binding signal was 5.32 R (bound/input frequency ratio). For the molecule B13, the binding signal was 6.3 R (bound/input frequency ratio).
